Measured values taken from PubChem BioAssay (NCI).
This is part of a sample that, as a whole, favours compounds with a hit. Of some 83,000 tested, about 20% had one in any assay.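 Testing used 96-well plates and a 48-hour single-concentration exposure. Example: -40 means 40% of the starting cells died.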 A number with no mark means an inactive call. The source made the active and inactive calls. How the source made its calls: active means growth percent below 10; inactive means the rest.

Tested on: K-562 leukemia
Experiment: NCI-60 one-dose screen, 48 h (100 = growth as untreated, 0 = no growth, -100 = all killed)
Details: 10 µM unless noted

| SMILES | growth |
| --- | --- |
| CC(C)(C)CC(C)(C)n1nnnc1C(Nc1nccs1)c1cc2cccc3ccc4cccc1c4c32 (stereo not drawn) | 111% |
| COc1ccc(/C(N)=N/C(N)=N/c2nc3ccccc3s2)cc1 | 32.9% |
| COc1ccc(-c2nn(-c3ccc(S(C)(=O)=O)cc3)cc2/C=N/O)cc1 | 107% |
| CCOc1cccc(-c2nc3sccn3c2-c2ccnc(S(C)(=O)=O)n2)c1 | 55.4% |
| O=C(c1ccc(Cl)cc1)C1[C@H](c2ccc(Cl)cc2)[C@@H](c2ccccc2)NC12C(=O)Nc1ccccc12 (stereo partly drawn) | 33.6% |

Tested on: MALME-3M melanoma
Experiment: as above
Details: 10 µM unless noted

| SMILES | growth |
| --- | --- |
| COc1cc2oc(-c3cccc(NC(=O)c4cc(N)ccc4Cl)c3)cc(=O)c2c(OC)c1OC | 100% |
| CC(C)(C)n1cc(-c2ccnc(NCCCNS(=O)(=O)c3cccc(F)c3)n2)c(-c2ccc(Cl)c(O)c2)n1 | 94% |
| COc1cccc2cc(-c3cc4ccccc4[nH]3)/c(=N\NC(=O)c3ccc(Cl)cc3)oc12 | 61.7% |
| Nc1nc(Nc2ccccc2SSc2ccccc2Nc2nc(N)nc(-c3ccc4ccccc4c3)n2)nc(-c2ccc3ccccc3c2)n1 | 93.1% |
| CC(Nc1c(C#N)cnc2ccc(-c3cnc(N)nc3)cc12)c1ccccc1 (stereo not drawn) | 0.078% (active) |
| CC(=O)Nc1cccc(Nc2nc(N[C@H](C)c3ccccc3)c3ccccc3n2)c1 | 71.3% |
| COc1cc(OC)cc(C(=O)Nc2cccc(C#Cc3cccc4[nH]nc(N)c34)c2)c1 | 40.5% |
| COc1c(N2CC3CCCNC3C2)c(F)cc2c(=O)c(C(=O)N/N=C/c3ccccc3)cn(C3CC3)c12 (stereo not drawn) | 94.1% |
